From PubChem BioAssay AID1559 (National Center for Advancing Translational Sciences (NCATS), 2009)
Records with an inconclusive call do not appear. A number with no mark means an inactive call. Activity calls are given as the source filed them. Calls come from the whole dose curve; as a rule, active = well fitted curve in the direction sought with a large enough effect; inconclusive = small, poorly fitted or top-dose-only effect, or another doubt; inactive = no such curve, though single readings can be large or run the other way.

Molecular target: Microtubule-associated protein tau (Homo sapiens) (UniProt P10636)
Test: Confirmation Concentration-Response Assay for Inhibitors of Tau Fibril Formation, Fluorescence Polarization
Conditions: recombinant tau K18 P301L (four-repeat tau fragment) heparin fibrillization, Alexa594 FP; series mostly up to 57.1 µM; activity change, negative = inhibition: at the top concentration
Excerpt: NIH Molecular Libraries Probe Production Network [MLPCN] NIH Chemical Genomics Center [NCGC] MLPCN Grant: X01 MH083262-01 Assay Provider: Carlo Ballatore, University of Pennsylvania NCGC Assay Overview: The microtubule-associated protein tau is an abundant protein in the axons of neurons that stabilizes microtubules. With its ability to modulate microtubule dynamics, tau contributes directly or indirectly, to key structural and regulatory cellular functions. Particularly important is the influence tau exerts on axonal transport, which allows signaling molecules, trophic factors and other essential cellular constituents to travel along the axons. Under pathological conditions, tau becomes sequestered into insoluble aggregates called neurofibrillary tangles. This phenomenon is believed to have pathological consequences by promoting axonal transport deficits that ultimately lead to synaptic dysfunction and neuronal loss. To identify inhibitors of tau aggregation, a heparin-induced tau fibril formation assay was used that employed a recombinantly expressed fragment of tau, K18 (Q242-E372), bearing a P301L mutation (Gustke et al. 1994; Hong et al. 1998). […] Gustke, N., B. Trinczek, et al. (1994). "Domains of tau protein and interactions with microtubules." Biochemistry 33(32): 9511-22. Hong, M., V. Zhukareva, et al. (1998). "Mutation-specific functional impairments in distinct tau isoforms of hereditary FTDP-17." Science 282(5395): 1914-7. Li, W. and V. M. Lee (2006). "Characterization of two VQIXXK motifs for tau fibrillization in vitro." Biochemistry 45(51): 15692-701. von Bergen, M., S. Barghorn, et al. (2001). "Mutations of tau protein in frontotemporal dementia promote aggregation of paired helical filaments by enhancing local beta-structure." J Biol Chem 276(51): 48165-74.
For screening, 2 uL/well human K18 P301L (15 uM unlabeled and 0.24 uM Alexa 594-labeled tau final concentrations) in reagent buffer (100 mM sodium acetate pH 7) was dispensed into black solid 1536-well plates (Grenier) using a solenoid-based dispenser. Following transfer of 23 nL compound or DMSO vehicle by a pin tool, 2 uL/well heparin (20 uM final concentration) in reagent buffer was added and the plate centrifuged 15 s at 1000 RPM. Plates were incubated 6 hr at 37 C and then 1 uL/well ThT (30 uM final concentration) was added. After a 1 hr ambient incubation, the plates were read by an Envision (Perkin Elmer) to monitor Alexa 594 FP (555 nm excitation and 632 nm emission). Keywords: NIH Roadmap, MLPCN, MLI, MLSMR, NCGC, qHTS, tau, tauopathies, Alzheimer's disease, fibril, neurodegeneration, aggregation

Chain of Microtubule-associated protein tau (Homo sapiens) (P10636 561-689 P618L limits assumed): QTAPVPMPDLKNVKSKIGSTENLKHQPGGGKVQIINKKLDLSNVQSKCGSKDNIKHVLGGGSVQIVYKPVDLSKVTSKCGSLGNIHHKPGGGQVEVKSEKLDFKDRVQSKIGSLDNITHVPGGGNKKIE

Row | Compound | activity change, negative = inhibition | Potency
1 | COC(=O)C1CCc2sc(NC(=O)Cc3ccccc3)c(C(=O)Nc3ccc(Cl)cc3)c21 (configuration not stated) | 2.38% | –
2 | CCOC(=O)c1nn(-c2ccccc2)c(=O)c2c(NC(=O)c3ccccc3)scc12 | -5.82% | –
3 | Cn1sc(NC(=O)c2ccccc2)nc1=O | -3.96% | –
4 | CC(C)(C)c1ccc(NC(=O)N2CCN(c3ccc([N+](=O)[O-])cn3)CC2)cc1 | -12.9% [at 100 µM] | –
5 | COc1ccc2c(c1)c(CC(=O)N1CCOCC1)c(C)n2C(=O)c1ccc(Cl)cc1 | -2.9% [at 100 µM] | –
6 | O=C(NCc1cccnc1)C1CCN(S(=O)(=O)c2cccs2)CC1 | -5.75% [at 100 µM] | –
7 | Cc1cc2c(N)cccc2nn1 | – | 39.8 µM (active)
8 | O=C(Nc1ccccc1)Nc1ccccc1 | -2.15% [at 100 µM] | –
9 | COc1cccc(/C=C2/SC(=S)N(CC(=O)Nc3nnc(C)s3)C2=O)c1 | -24.6% | –
10 | CCOC(=O)c1c(N)sc2c1CCOC2 | -6.49% | –
11 | O=C(Nc1nnc(S(=O)(=O)Nc2ccccc2)s1)C1CCCCC1 | -5.85% [at 100 µM] | –
12 | COc1c(Cl)cccc1NC(=O)c1c(NC(=O)Cc2ccccc2)sc2c1CCCC2 | 4.04% | –
13 | CC(C)c1ccc(NS(=O)(=O)c2ccc3[nH]cc(C(=O)NCCc4ccccc4)c(=O)c3c2)cc1 | -17.1% [at 100 µM] | –
14 | CN1CCc2sc(NC(=O)Cc3ccccc3)c(C(=O)Nc3ccc(Cl)cc3)c2C1 | 23% | –
15 | CCOC(=O)c1nn(-c2ccc(C)c(C)c2)c(=O)c2c(N)scc12 | -29.4% | –
16 | COc1ccc(NC(=O)c2c(NC(=O)Cc3ccccc3)sc3c2CCCC3)cc1 | -3.97% | –
17 | O=S(=O)(c1ccc(NC(=S)N/N=C/c2ccc(N3CCOCC3)cc2)cc1)N1CCOCC1 | -4.1% [at 100 µM] | –
18 | O=C(Cc1ccccc1)Nc1sc2c(c1C(=O)Nc1ccc(Cl)cc1)CCCC2 | 0.795% | –
19 | Cc1ccc(N(C)S(=O)(=O)c2nnc(NC(=O)C3CCCCC3)s2)cc1 | -6% [at 100 µM] | –
20 | COC(=O)c1c(NC(=O)C(C)(C)C)sc2c1C(C(=O)OC)CC2 (configuration not stated) | -2.5% [at 100 µM] | –
21 | O=C(O)CN1C(=O)/C(=C/c2ccc(-c3cccc(Cl)c3)o2)SC1=S | -8.8% [at 100 µM] | –
22 | O=C(CSc1nc2scc(-c3ccco3)c2c(=O)n1-c1ccccc1)N1CCOCC1 | -7.95% | –
23 | Cn1[nH]c(CSc2ccc(Cl)cc2)cc1=O | -3.05% [at 100 µM] | –
24 | O=C(Cc1ccccc1)Nc1sc2c(c1C(=O)Nc1ccc(Br)cc1)CCCC2 | -13.5% | –
25 | COc1ccc(OC)c(NC(=O)c2c(NCc3cccs3)sc3c2CCCC3)c1 | 10.3% | –
26 | CCOC(=O)N1CCN(C(=O)CN2C(=O)/C(=C\c3cccc(OC)c3)SC2=S)CC1 | -18.3% | –
27 | Cc1ccc(NC(=O)c2c(NC(=O)Cc3ccccc3)sc3c2CCCC3)cc1 | -10.5% | –
